This passage reports growth results from PubChem BioAssay (NCI).

The panel holds about 83,000 compounds, 20% with a hit somewhere; the sample as a whole holds those more often.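 Assay: single dose, 48 h. Readout: percent growth (0 = no net growth; negative = cell death). Active: <10.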 Unmarked numbers belong to inactive results. Activity calls are given as the source filed them.

For the assay, the system named is MDA-MB-468 breast. The experiment in a line: NCI-60 one-dose screen, 48 h (100 = growth as untreated, 0 = no growth, -100 = all killed). The note with it: 10 µM unless noted.
As to `O=C1c2cc3c(cc2-c2c1c1cc(F)c(F)cc1c(=O)n2C[C@H](O)CO)OCO3`, the growth is -57.2% (active). For `COc1ccc(NS(=O)(=O)c2ccc(-c3cnc(C4CC4)o3)cc2)cc1` the value was 12.5%. Next, `CN1CCN(c2nc(C3=C(c4c[nH]c5ccccc45)C(=O)NC3=O)c3ccccc3n2)CC1`: 131%. `C/C=C(/C)C(=O)OC1C=C(CO)C(=O)C(OC(=O)/C(C)=C\C)C1C(C)C` (stereo not given): the growth was -50.9% (active). Next, `N#Cc1c(N)nnn1Cc1cc(=O)oc2c1ccc1ccccc12`: 106%; `COc1cc2c(c(OC)c1OC)-c1ccc(N=NC(N)=S)c(=O)cc1[C@@H](NC(C)=O)CC2`: -40.8% (active). For `O=c1oc2ccccc2cc1-c1nn(-c2ccccc2)cc1/C=N/Nc1nc(-c2ccccc2)c(N=Nc2ccccc2)s1`, the growth was 48.5%. For `O=C1CCCC1[n+]1ccccc1` (stereo not given) the value was 120%. For `CCN1C(=O)N(CC)C2Nn3c(s/c(=C4\C(=O)N(C)c5ccccc54)c3=O)=NC21` (stereo not given) the value was 12.2%; for `COc1cc(CCC[P+](c2ccccc2)(c2ccccc2)c2ccccc2)cc2c1OCO2`, -22.7% (active). For `O=C(OCc1ccc2c(Br)cc(Br)c(O)c2n1)c1cc2ccccc2[nH]1`, the growth is -73.2% (active). Take `O=C1NCc2ccc3c(-c4cccc(Cl)c4)c[nH]c3c21`: the growth was 26.5%. For `Cc1ccc(-c2nc(C#N)c(S(=O)(=O)N(C)C)o2)cc1` the value was 81.6%. For `CC(C)(C)Nc1c(-c2c3ccccc3cc3ccccc23)nc2ccccn12` the value was 68.4%; for `Cc1nc(N)nc(SCc2ccccc2)c1Br`, 69%. On to `Nc1c(C(=O)Nc2cccc3ccccc23)sc2nc3c(cc12)COCC3`, for which the growth was 38.6%. Next, `C=C(c1ccc(C(=O)O)cn1)c1cc2c(cc1C)C(C)(C)CCC2(C)C`: 91.5%. For `Nc1ncnc2c1ccn2-c1cccc(NC(=O)c2ccc(N3CCOCC3)c(C(F)(F)F)c2)c1` the value was 40.3%; for `COc1cc(-c2nn(-c3cccc(NC(=O)c4ccc(Cl)c(C(F)(F)F)c4)c3)cc2-c2ccncc2)ccc1Cl`, 54.4%; for `Cc1ccc(-c2nc(/C=C3/C(=O)Nc4ccc(F)cc43)c3ccccn23)cc1`, 77.3%. For `CCN(CC)c1ccc(C=O)c(OCc2cn(CC(=O)Nc3ccc(Cl)cc3)nn2)c1` the value was 63.5%; for `COc1cc(-c2cc(/C=C3\C(=O)Nc4ccc(Cl)cc43)[nH]n2)cc(OC)c1OC`, 67.7%; for `NC(=O)c1c(NC(=S)Nc2ccc(OC(F)(F)F)cc2)sc2c1CCC1(C2)OCCO1`, 94.7%. In the case of `Cc1cn(-c2cc(C(=O)Nc3cccc(-n4ccc5c(NC(=O)c6ccccc6)nccc54)c3)cc(C(F)(F)F)c2)cn1`, the growth is -9.97% (active).

Regarding `O=C(/C=C/C12c3ccccc3C(c3ccccc31)C1C(=O)NC(=O)C12)c1ccccc1` (stereo not given), the growth was 9.65% (active).
